PLAP act: PLAP enzyme activators, biochemical, luminescence, HTS; Alkaline phosphatase, placental type (Homo sapiens), P05187; actives 1.2% (n = 96,000); activation fold at 20 µM; purified PLAP enzyme, luminescent substrate read-out; active compounds read high; AID 696, 2007; in the data active = activation fold above about 2
Target sequence (P05187 whole entry, looked up): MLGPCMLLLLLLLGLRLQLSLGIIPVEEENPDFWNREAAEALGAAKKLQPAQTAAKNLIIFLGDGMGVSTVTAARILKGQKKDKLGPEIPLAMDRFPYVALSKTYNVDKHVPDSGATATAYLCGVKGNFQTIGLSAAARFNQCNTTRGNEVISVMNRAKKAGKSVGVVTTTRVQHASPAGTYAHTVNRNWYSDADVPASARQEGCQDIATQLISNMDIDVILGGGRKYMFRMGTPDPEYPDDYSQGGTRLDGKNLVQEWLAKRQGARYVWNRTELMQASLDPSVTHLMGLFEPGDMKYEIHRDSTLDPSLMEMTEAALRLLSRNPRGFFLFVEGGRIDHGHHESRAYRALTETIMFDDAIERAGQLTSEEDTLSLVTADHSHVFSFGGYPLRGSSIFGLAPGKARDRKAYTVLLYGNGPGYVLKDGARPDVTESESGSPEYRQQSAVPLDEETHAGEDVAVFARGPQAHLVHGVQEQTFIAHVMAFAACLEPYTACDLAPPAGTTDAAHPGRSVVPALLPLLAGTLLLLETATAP
BAP1 block: inhibitors of BAP1 deubiquitinase, primary screen, biochemical, Ub-AMC fluorescence, kinetic; recombinant BAP1, Ub-AMC hydrolysis fluorescence kinetic; active compounds read low; calls only at 20 µM; actives 0.48% (n = 72,000);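 active = activity remaining at or below 50% of control, provided the compound also passes the data quality filters; inactive = the rest, including low values that fail the filters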;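 also: 100% = DMSO wells rate and 0% = substrate alone blank rate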
sEH act: soluble epoxide hydrolase activators, primary screen, biochemical, human sEH; Bifunctional epoxide hydrolase 2 (Homo sapiens), P34913; purified human sEH enzymatic activity, activator screen; activation, % at 2 µM; actives 0.04% (n = 91,000); AID 717, 2007; in the data active = activation above about 37%
sEH inhibitor: soluble epoxide hydrolase inhibitors, primary screen, biochemical, human sEH; recombinant human sEH enzymatic activity assay; inhibition, % at 2 µM; actives 0.34% (n = 91,000); AID 707, 2007; in the data active = inhibition above about 80%
Starred values were filed as active, the others as inactive; i = inactive; nt = no result given. In the library only some 1.3% were active in any assay of this set; here they are far more common.

SMILES | PLAP act | BAP1 block | sEH act | sEH inhibitor
O=S(=O)(c1ccc2c(c1)OCCO2)N1CCC(c2nc3ccc(Cl)cc3[nH]2)CC1 | 1.5 | i | nt | nt
COc1cc2nc(CN(C)CC(=O)Nc3ccc(N4CCOCC4)cc3)[nH]c(=O)c2cc1OC | 2.3* | i | nt | nt
O=C(Nc1ccc2c(c1)OCO2)c1ccc2nc[nH]c2c1 | 2* | nt | -7.2 | 6.8
O=C(NCC1CCCO1)c1ccc(S(=O)(=O)N2CCC(c3nc4ccc(Cl)cc4[nH]3)CC2)cc1 (stereo not given) | nt | nt | -81.0 | 80.9*
COc1ccc(NCc2nnc(SCC(=O)Nc3cc(C(F)(F)F)ccc3Cl)o2)cc1 | 2.3* | i | -22.6 | 22.4
Cc1ccc(C23CC4CC(CC(C(=O)NC5=NCCS5)(C4)C2)C3)cc1 | nt | i | nt | nt
O=S(=O)(/N=C(/Nc1cc(N2CCOCC2)ncn1)c1ccc(F)cc1)c1ccccc1 | 2.1* | i | 16.0 | -12.0
O=C(Nc1nc2ccccc2[nH]1)C1CCCO1 (stereo not given) | 2.5* | i | nt | nt
CCc1nc(SCC(=O)Nc2ccccc2C(=O)OC)n[nH]1 | 2* | i | -3.4 | 4.6
O=C(NNC(=O)C1CCCO1)c1ccccc1Cl (stereo not given) | 2* | nt | 1.3 | 2.0
COC(=O)c1ccc(S(=O)(=O)N2C3CCC2CC(NC(=O)NC2CCCCC2)C3)cc1 (stereo not given) | 1.2 | i | -98.0 | 98.0*
CC(C)(C)SCCNC(=O)c1ccc(Cl)c(S(=O)(=O)N2CCOCC2)c1 | nt | nt | -86.3 | 86.5*
CCC1(C)Cc2c(sc3nc(NN)n(C)c(=O)c23)CO1 (stereo not given) | 2* | nt | 9.2 | -11.8
COc1cccc(NC(=O)Nc2ccccc2C(=O)Nc2cccc(OC)c2)c1 | nt | i | nt | nt
COC(=O)c1ccc2c(c1)C(C)(C)C1(C=Cc3cc([N+](=O)[O-])ccc3O1)N2C (stereo not given) | nt | i | nt | nt
CCc1nc(SCC(=O)Nc2ccnc3ccccc23)n[nH]1 | 1.2 | i | -2.3 | 2.4
Cc1ccc(NC(=O)NC2CCCCC2)cc1Cl | 0.9 | i | -95.2 | 95.1*
CCN(CCCNc1ncnc2nc[nH]c12)c1cccc(C)c1 | 2.1* | i | nt | nt
CN1CCN(S(=O)(=O)c2cccc([N+](=O)[O-])c2)CC1 | nt | nt | 38.6* | -34.8
c1ccc(CCNc2ncnc3nc[nH]c23)cc1 | 2.2* | i | 0.1 | 1.4
CCOc1ccc2cc(C3CC(c4ccc(OC)cc4)=NN3)c(Cl)nc2c1 (stereo not given) | nt | i | nt | nt
O=C(NNC1=C(C(=O)C(F)(F)F)CCC1)c1cccc(Cl)c1 | 2* | nt | 1.5 | -3.8
c1ccc(OCCN(Cc2nc3ccccc3[nH]2)C2CCCCC2)cc1 | nt | i | nt | nt
CCOc1ccc(-c2nc(CSc3nnc(C)s3)cs2)cc1OC | 2.1* | nt | -8.4 | 6.5
O=C(CSCc1ccc(Cl)cc1)N/N=C/c1ccc(Cl)cc1Cl | 0.9 | nt | -80.2 | 80.4*
SMILES | PLAP act | BAP1 block | sEH act | sEH inhibitor
Nc1nc(SCC(=O)Nc2ccccc2Sc2ccccc2)n[nH]1 | 2.3* | nt | -8.8 | 8.6
O=C(COc1cccc2ccccc12)NNC(=O)C1CCCO1 (stereo not given) | 2.2* | nt | 1.4 | 1.3
Cc1ccccc1-c1coc2cc(O)ccc2c1=O | 0.9 | nt | -11.6 | 13.9
O=C(Nc1cccc(S(=O)(=O)C(F)F)c1)c1ccc(Cl)c(S(=O)(=O)N2CCOCC2)c1 | 0.9 | i | nt | nt
Cc1ccc(C(=O)NC(=S)NCC2CCCO2)cc1 (stereo not given) | 0.9 | nt | -3.9 | 6.2
O=C(CN1CCOCC1)Nc1ncc(Cc2ccccc2Cl)s1 | 2* | nt | 1.3 | -1.7
CCCNC(=O)c1cnn2c1NC(c1cc(OC)c(OC)c(OC)c1)CC2C(F)(F)F (stereo not given) | nt | i | nt | nt
COc1cc(C2c3c(-c4cc(C)cc(C)c4O)n[nH]c3C(=O)N2CCCO)cc(OC)c1OC (stereo not given) | 2.1* | i | 15.6 | -14.2
CC(C)n1c(C(O)c2ccc3c(c2)OCO3)nc2ccccc21 (stereo not given) | 2.4* | i | nt | nt
COc1ccc(CNc2ccc3cn[nH]c3c2)c(OC)c1OC | 2* | nt | 1.9 | -3.7
c1ccc(Cn2c(CNc3nc4ccccc4n3CCN3CCOCC3)nc3ccccc32)cc1 | 2.8* | i | -7.2 | 6.0
COC(=O)c1cc(N)cc([N+](=O)[O-])c1 | nt | i | nt | nt
Cc1ccccc1-c1nc(CN2CCC(C(=O)NCCCN3CC(C)CC(C)C3)CC2)c(C)o1 (stereo not given) | 2* | i | 7.3 | -5.1
NS(=O)(=O)c1ccc(CNC(=O)/C=C/c2c(Cl)cccc2Cl)cc1 | 1.1 | nt | -91.6 | 91.6*
Cc1cc2nc3c(c(=O)n2[nH]1)CCCC3 | 0.9 | nt | 37.3* | -34.0
COc1ccc(CCNC(=O)c2cc(-c3ccc(C)cc3O)n[nH]2)cc1OC | 2* | nt | -7.4 | 4.9
CCOC(=O)c1c(C)n(-c2ccccc2)c2c1cc(OC(=O)c1ccco1)c1ccccc12 | nt | i | nt | nt
CC(C)Sc1nc(N2CCOCC2)c2c(c1C#N)CC(C)(C)SC2 | 0.9 | nt | nt | nt
c1ccc(-c2csc(NNC3=NCCCCC3)n2)cc1 | 2.1* | nt | 8.3 | -6.8
OCCN1CCOCCN(CCO)CCOCC1 | 2* | i | -2.3 | 1.8
COc1ccc(OCCSc2ncn[nH]2)cc1 | 1.2 | nt | 4.8 | -3.0
O=C(CCl)Nc1ccccc1Sc1ccccc1 | 0.9 | nt | 8.0 | -9.9
CC1=CC(C)(C)N2C(=O)C3(SCC(=O)N3c3ccc(O)cc3)c3cc(C)cc1c32 (stereo not given) | 1.3 | i | nt | nt
O=C(CN1CCOCC1)Nc1nc(-c2ccc3c(c2)CCN3S(=O)(=O)c2ccccc2)cs1 | 2* | i | 1.0 | -0.5
COc1ccc2nc(SCc3nc(N)nc(Nc4ccccc4)n3)[nH]c2c1 | 2.5* | i | 5.3 | -4.1
SMILES | PLAP act | BAP1 block | sEH act | sEH inhibitor
c1ccc(-c2c(-c3ccccc3)n(Cc3ccco3)c3ncnc(NCCCn4ccnc4)c23)cc1 | 90.2 | nt | 1.7 | -3.6
COc1ccc(S(=O)(=O)N2C3CCC2CC(NC(=O)C2CC2)C3)cc1 (stereo not given) | 1 | i | -6.7 | 6.2
O=C(Nc1ccc(-c2nc3cc(Cl)ccc3o2)cc1)c1ccc(Cl)c([N+](=O)[O-])c1 | nt | i | nt | nt
COCCNc1ncnc2nc[nH]c12 | 1 | nt | nt | nt
Cc1nc2c(C(=O)N3CCN(C)CC3)cnn2c(C)c1Cc1ccc(Cl)cc1 | 2.1* | nt | -1.1 | 3.1
COc1ccccc1N(CC(=O)N/N=C/c1ccc(OCC(=O)NCc2ccco2)cc1)S(=O)(=O)c1ccc(C)cc1 | 2* | nt | 4.5 | -4.8
O=C(Nc1ccc(-c2nc3ccccc3[nH]2)cc1)C1CCCO1 (stereo not given) | 1.1 | i | 4.3 | -6.6
Cc1sc(NC(=O)CN2CCOCC2)nc1-c1ccc2c(c1)CCN2S(=O)(=O)c1ccccc1 | 1.8 | nt | 16.1 | -13.9
O=C(CCN1C(=O)c2cccc3cccc(c23)C1=O)OCC=Cc1ccccc1 | nt | i | nt | nt
O=S(=O)(N=C(Nc1ccccc1)c1ccccc1Br)c1ccc(Cl)cc1 | nt | i | nt | nt
CC(=O)NC(c1ccco1)c1ccc2cccnc2c1O (stereo not given) | 2.7* | i | -4.7 | 6.3
O=S(=O)(/N=C(/Nc1cc(N2CCOCC2)ncn1)c1ccccc1)c1ccccc1 | 0.9 | i | 3.6 | -0.3

From PubChem BioAssay
